Measured values taken from ChEMBL document CHEMBL4513216, “Probing the Open Global Health Chemical Diversity Library for Multistage-Active Starting Points for Next-Generation Antimalarials” (ACS Infect Dis, 2020).
Screen size: about 68,000 compounds; about 2,700 (4%) showed an effect of 50% or more. Many of the other results were omitted from the sample, so strong results are more common in it than they were.

test system: Plasmodium berghei; assay: Screen against P. berghei liver stage (PbLuc), transformed with Luciferase, at 2uM; assay type: functional, HepG2; conditions: tested at 2 uM

First: O=C(c1ccccc1-c1nnn[nH]1)N1CCOC(C(F)(F)F)C1 (stereo not given)
Second: CO[C@H]1CN(C(=O)c2cccc(C)n2)CC[C@@]12CCCO2
The INHIBITION of the first is lower: -12.13% for the first, 19.91% for the second.

Compared with `COCCCNc1c(C#N)c2c(c3nncn13)CN(C)CC2`, `COCCNc1c(C#N)c2c(c3nncn13)CN(C)CC2` is lower in INHIBITION: 52.23% for the first, 18.59% for the second.

Going from `CN1CCc2c(C#N)c(NCCCO)n3cnnc3c2C1` to `Cc1ccc(CN2CCc3c(COCC4CC4)nn(C)c3C2)s1`, the INHIBITION rises from -9.74% to 22.12%.

Going from `Cc1oncc1C(=O)NCC(c1ccccc1Cl)N1CCOCC1` (stereo not given) to `O=C(NCCc1cscn1)c1coc(CN2CCOCC2)c1`, the INHIBITION falls from 8.6% to -0.28%.

Going from `COc1cc(N2CCC3(CC2)CC(N2CCOCC2)CO3)ncn1` (stereo not given) to `COc1cc(N2CCC3(CC2)CC(N2CCOCC2)C3)ncn1`, the INHIBITION rises from 34.24% to 52.36%.

Going from `COc1cc(N2CCC3(CC2)CC(N2CCN(C)CC2)CO3)ncn1` (stereo not given) to `COc1ccc(C(=O)C2CCCN(c3cc(OC)ncn3)C2)c(C)c1` (stereo not given), the INHIBITION rises from -39.89% to 60%.

Compared with `CSCCC(C)(O)CNS(=O)(=O)Cc1cccc(C)c1` (stereo not given), `COc1cc(C#N)ccc1OCC(=O)NS(=O)(=O)c1ccccc1` is higher in INHIBITION: -40.82% for the first, -0.89% for the second.

First: O=C(Cc1ccon1)NC1CCCN(c2ccccc2F)C1=O (stereo not given)
Second: COc1ccc(F)cc1-c1ccccc1CC1(C(=O)O)CCOCC1
The INHIBITION of the first is lower: 28.73% for the first, 53.95% for the second.

First: O=C(Cc1nc(-c2ccncc2)n[nH]1)NCCCN1CCOCC1
Second: COCCNC(=O)C1(Cc2ccccc2-c2ccncc2)CCOCC1
The INHIBITION of the first is lower: 15.46% for the first, 52.82% for the second.

Going from `CSCCNC(=O)C1CCC(=O)N(C2CCCC2)C1` (stereo not given) to `CSCCCNC(=O)C1CCC(=O)N(C2CCCC2)C1` (stereo not given), the INHIBITION rises from 21.24% to 56.49%.

First: O=C(NCCn1cccc1)C1CCC(=O)N(C2CCCC2)C1 (stereo not given)
Second: CC(C)OCCNC(=O)C1CCC(=O)N(C2CCCC2)C1 (stereo not given)
The INHIBITION of the first is lower: 10.75% for the first, 28.95% for the second.

Going from `O=C(NCCN1CCCCC1=O)C1CCC(=O)N(C2CCCC2)C1` (stereo not given) to `C=C(C)CNC(=O)C1CCC(=O)N(C2CCCC2)C1` (stereo not given), the INHIBITION falls from 54.29% to 2.52%.

Compared with `O=C(NCC(F)(F)F)C1CCC(=O)N(C2CCCC2)C1` (stereo not given), `COC(C)(C)CNC(=O)C1CCC(=O)N(C2CCCC2)C1` (stereo not given) is lower in INHIBITION: 9.13% for the first, 8.03% for the second.

Compared with `CC(C)OCCCNC(=O)C1CCC(=O)N(C2CCCC2)C1` (stereo not given), `Cn1cc(CN2CC[C@@H]3[C@@H](CCC(=O)N3CCc3c[nH]cn3)C2)cn1` is lower in INHIBITION: 68.61% for the first, -21.16% for the second.

First: Cc1cc(C(=O)N2CCCS2(=O)=O)c(C)o1
Second: Cc1cc(C(=O)N2CCCC(c3ccc(C(=O)O)cc3)C2)c(C)o1 (stereo not given)
The INHIBITION of the first is higher: -15.41% for the first, -56.9% for the second.

Compared with `COC(=O)CN1CCC(C(=O)c2cc(F)ccc2F)CC1`, `COc1cccc(CNCC2CCN(CC(C)O)CC2)c1OC` (stereo not given) is higher in INHIBITION: 35.23% for the first, 61.96% for the second.

First: Cc1oc(-c2ccco2)nc1CN1CCCC(Cn2cncn2)C1 (stereo not given)
Second: CN1CCCC1CCn1ccnc1-c1ccc2ccccc2n1 (stereo not given)
The INHIBITION of the first is higher: 43.7% for the first, 5.55% for the second.

First: O=C(CN1CC(c2ccccc2)CC1=O)N1CCC(c2ncc[nH]2)CC1 (stereo not given)
Second: Cc1cccc(N2CCN(C(=O)Cc3ccccc3O)C(C)C2)n1 (stereo not given)
The INHIBITION of the first is lower: -63.6% for the first, 10.49% for the second.

Compared with `Cc1nnc2n1CCN(C(=O)C(C)Oc1ccc(C#N)cc1)C2` (stereo not given), `Cc1nsc(N2CCN(C(=O)Nc3cccc(F)c3)CC2)n1` is higher in INHIBITION: 35.56% for the first, 45.82% for the second.

Going from `CC(C)c1noc(OCC(=O)N(C)C(C)C)n1` to `COc1ccc(-c2nnc(SC(C)C(N)=O)[nH]2)c(OC)c1` (stereo not given), the INHIBITION falls from -6.48% to -61.3%.

Going from `Cc1nsc(N2CCCN(C(=O)c3ccc4[nH]ccc4c3)CC2)n1` to `Cc1nsc(N2CCN(C(=O)Nc3ccc4[nH]ccc4c3)CC2)n1`, the INHIBITION rises from 24.36% to 57.75%.

Compared with `CO[C@H]1CN(C(=O)c2cn3cc(C)ccc3n2)CC[C@@]12CCCO2`, `CO[C@H]1CN(C(=O)c2ccc3oc(C)cc3c2)CC[C@@]12CCCO2` is lower in INHIBITION: 80.88% for the first, 27.16% for the second.

First: COc1ccccc1-c1ccccc1CC1(C(=O)O)CCNCC1
Second: COc1ccccc1C1=NOC(CC2(C(=O)O)CCOCC2)C1 (stereo not given)
The INHIBITION of the first is lower: -18.15% for the first, 8.89% for the second.

First: O=C(NCCO)C1(Cc2ccccc2-c2ccncc2)CCOCC1
Second: CC(C)(C)NC(=O)C1(Cc2ccccc2-c2ccncc2)CCOCC1
The INHIBITION of the first is higher: 26.14% for the first, 16.55% for the second.

Going from `COCCOc1cccc(CNCc2ccc(-n3cncn3)nc2)c1` to `CN(CCc1ccncc1)Cc1nccn1Cc1ccccc1`, the INHIBITION rises from 5.47% to 33.78%.

Compared with `CC(C)N1CCO[C@H]2CN(C(=O)Cc3cccs3)C[C@H]21`, `COc1ccccc1CNC1(CCO)CCOCC1` is higher in INHIBITION: 9.87% for the first, 13.12% for the second.

First: COc1ccc(C(=O)C2CCCN(c3cnccn3)C2)c(C)c1 (stereo not given)
Second: COc1ccc(C(=O)C2CCCN(c3cc(N)ncn3)C2)c(C)c1 (stereo not given)
The INHIBITION of the first is higher: 16.87% for the first, 16.32% for the second.

First: CN(C)Cc1ccccc1CN(C)C(=O)c1ccoc1
Second: CCc1ccsc1C(=O)N(C)CCc1ccncc1
The INHIBITION of the first is lower: 16.49% for the first, 70.66% for the second.

Going from `CCC(=O)N(CC)CCc1nccs1` to `CCN(CCc1nccs1)C(=O)c1ccco1`, the INHIBITION rises from 36.57% to 44.23%.

First: CN(CCc1ccncc1)C(=O)c1sccc1OC(F)F
Second: Cc1ncsc1C(=O)N(C)CCc1ccncc1
The INHIBITION of the first is lower: -120.22% for the first, -3.38% for the second.

Going from `CN(CCc1ccncc1)CCc1nccs1` to `CN(CCc1ccccn1)CCc1nccs1`, the INHIBITION falls from 78.24% to 15.84%.

First: CN(CCc1cccs1)CCc1nccs1
Second: CCOc1ccccc1CNCC1CCN(CC(C)O)CC1 (stereo not given)
The INHIBITION of the first is higher: 55.25% for the first, 21.43% for the second.

First: O=C(O)c1ccn(COc2c(Cl)cccc2Cl)n1
Second: Cn1ccc(NCc2cc3cc(F)ccc3o2)n1
The INHIBITION of the first is higher: 10.62% for the first, 5.1% for the second.

Compared with `COc1ccc(CNCC2CCN(CC(C)O)CC2)c2ccccc12` (stereo not given), `O=C1CC[C@H]2CN(Cc3cccc(F)c3)CC[C@H]2N1CCc1c[nH]cn1` is lower in INHIBITION: 7.54% for the first, -13.3% for the second.

Compared with `Cc1cc(-n2nc(C3CC3)nc2-c2csnn2)ccn1`, `O=C1CC[C@H]2CN(Cc3cccnc3)CC[C@H]2N1CCc1c[nH]cn1` is higher in INHIBITION: -77.53% for the first, 50.94% for the second.
